Structures are written as SMILES. Where “and” joins values, the source holds several entries; their conditions need not be identical. Identical values can stand only once. Inconclusive results are not listed. Some compounds were tested as several samples or in several runs, with calls that do not always agree. Calls of active or inactive are those of the source. How the source made its calls: active means hit-call score of the fitted dose curve at least 0.9, where 1 is the maximum; inconclusive means response in the unintended direction; inactive means score below 0.9.

zebrafish Thyroid Hormone Receptor beta (TRb), thrb (gene 30607), sequence (Q9PVE4 whole entry, looked up, the tested form may be a part): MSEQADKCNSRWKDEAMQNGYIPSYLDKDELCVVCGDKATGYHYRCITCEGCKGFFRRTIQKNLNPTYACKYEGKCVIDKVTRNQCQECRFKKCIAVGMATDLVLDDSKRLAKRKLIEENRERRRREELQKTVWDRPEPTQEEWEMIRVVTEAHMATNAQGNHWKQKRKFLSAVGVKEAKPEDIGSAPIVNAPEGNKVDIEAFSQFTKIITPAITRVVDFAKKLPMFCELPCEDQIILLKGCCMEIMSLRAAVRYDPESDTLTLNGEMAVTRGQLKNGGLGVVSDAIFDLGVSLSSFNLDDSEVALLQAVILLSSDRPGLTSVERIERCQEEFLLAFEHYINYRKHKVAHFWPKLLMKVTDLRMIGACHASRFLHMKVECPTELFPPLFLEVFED
frog Thyroid hormone Receptor alpha (TRa), thra-a (gene 397942), sequence (P15204 whole entry, looked up, the tested form may be a part): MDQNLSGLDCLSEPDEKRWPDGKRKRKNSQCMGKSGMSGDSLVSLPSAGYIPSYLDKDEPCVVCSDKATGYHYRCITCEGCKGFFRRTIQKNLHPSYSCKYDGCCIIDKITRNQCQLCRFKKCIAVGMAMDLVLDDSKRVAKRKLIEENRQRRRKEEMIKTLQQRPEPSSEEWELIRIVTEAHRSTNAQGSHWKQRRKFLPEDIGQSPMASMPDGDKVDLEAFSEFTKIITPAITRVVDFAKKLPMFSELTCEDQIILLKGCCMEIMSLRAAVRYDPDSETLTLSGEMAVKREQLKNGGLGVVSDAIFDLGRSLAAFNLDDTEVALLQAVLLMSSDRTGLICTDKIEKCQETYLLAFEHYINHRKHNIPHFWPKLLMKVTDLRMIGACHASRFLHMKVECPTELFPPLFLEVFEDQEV
mouse Peroxisome Proliferator-activated Receptor gamma (PPARg), Pparg (gene 19016), sequence (P37238 whole entry, looked up, the tested form may be a part): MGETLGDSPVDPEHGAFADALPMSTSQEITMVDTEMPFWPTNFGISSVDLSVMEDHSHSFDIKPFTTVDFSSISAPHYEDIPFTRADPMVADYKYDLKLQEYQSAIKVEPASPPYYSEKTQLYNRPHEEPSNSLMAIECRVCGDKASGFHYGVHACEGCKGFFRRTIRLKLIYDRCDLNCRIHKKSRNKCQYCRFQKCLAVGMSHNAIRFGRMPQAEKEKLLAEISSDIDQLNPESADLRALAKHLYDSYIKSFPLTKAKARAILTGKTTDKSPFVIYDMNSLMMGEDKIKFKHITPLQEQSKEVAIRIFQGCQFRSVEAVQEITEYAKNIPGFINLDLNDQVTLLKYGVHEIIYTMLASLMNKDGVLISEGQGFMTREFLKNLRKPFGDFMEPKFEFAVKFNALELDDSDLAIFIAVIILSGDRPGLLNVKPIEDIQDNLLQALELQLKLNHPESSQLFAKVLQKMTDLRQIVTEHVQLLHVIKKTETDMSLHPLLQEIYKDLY

The target of the first assay is Peroxisome proliferator-activated receptor gamma (Homo sapiens) (UniProt P37231). Nature of the assay: ATG_hPPARg_XSP2: Attagene TRANS-FACTORIAL Multi-Species (XSP2) HepG2 Assay for human Peroxisome Proliferator-activated Receptor gamma (PPARg) (AID 2283829).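 Further: actives raise reporter mRNA above DMSO so AC50 reflects PPARg activation.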 In a few lines: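 After transfecting HepG2 with GAL4-UAS reporter constructs, cells are dosed for 24 h; total RNA is reverse-transcribed, PCR-amplified, FAM-labeled, HpaI-digested and resolved by capillary electrophoresis. Activity is measured as mRNA induction relative to DMSO.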
Peroxisome proliferator-activated receptor gamma (Homo sapiens), sequence (P37231 whole entry, looked up, the tested form may be a part): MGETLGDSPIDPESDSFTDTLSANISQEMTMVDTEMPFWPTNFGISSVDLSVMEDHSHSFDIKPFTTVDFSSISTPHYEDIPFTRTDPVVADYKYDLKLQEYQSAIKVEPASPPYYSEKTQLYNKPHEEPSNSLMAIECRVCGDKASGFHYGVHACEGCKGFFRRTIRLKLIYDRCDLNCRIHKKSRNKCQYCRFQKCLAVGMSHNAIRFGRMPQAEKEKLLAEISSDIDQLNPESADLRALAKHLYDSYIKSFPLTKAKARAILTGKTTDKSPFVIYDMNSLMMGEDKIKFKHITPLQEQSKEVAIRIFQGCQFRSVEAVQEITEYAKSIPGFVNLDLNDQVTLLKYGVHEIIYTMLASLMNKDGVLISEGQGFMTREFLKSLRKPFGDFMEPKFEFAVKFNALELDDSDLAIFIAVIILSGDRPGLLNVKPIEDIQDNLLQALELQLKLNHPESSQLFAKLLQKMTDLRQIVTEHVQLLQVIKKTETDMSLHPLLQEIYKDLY
With `CN(C)C(=N)N=C(N)N`, the result was inactive.

What is called AC50 is the concentration giving half of the maximal activity seen. For the compound `O=C(Oc1ccccc1)c1ccc(O)cc1`, the AC50 is 100 µM (active) and the result was inactive.

For the compound `CCCCCCCCCCCCN`, the half-maximal activity concentration (AC50) was 30 µM (active) and 11.9 µM (active).

Another assay deals with mouse Peroxisome Proliferator-activated Receptor gamma (PPARg), Pparg (gene 19016) (UniProt P37238). Nature of the assay: ATG_mPPARg_XSP2: Attagene TRANS-FACTORIAL Multi-Species (XSP2) HepG2 Assay for mouse Peroxisome Proliferator-activated Receptor gamma (PPARg) (AID 2283830).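 Further: hits are gains in reporter mRNA above DMSO so AC50 marks activation.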 In a few lines:
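HepG2 cells transiently transfected with GAL4-UAS reporter units for chimeric NR-Gal4 proteins including mouse PPARg, exposed 24 h; medium contained 3 nM 6-alpha-fluorotestosterone and 1.5 nM norgestrel. Reporter mRNA quantified by RT-PCR, HpaI digestion and capillary electrophoresis, vs DMSO.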
In the case of `O=c1cc(-c2ccccc2)oc2cc(O)cc(O)c12`, the AC50 is 7.92 µM (active) and 1.57 µM (active).

With `CN(C)C(=N)N=C(N)N`, the compound was classed as inactive.

Take `O=C(Oc1ccccc1)c1ccc(O)cc1`: the AC50 was 68.1 µM (active) and the compound was called inactive.

As for `CCCCCCCCCCCCN`, the half-maximal activity concentration (AC50) was 46.2 µM (active) and 37.7 µM (active).

The target in a further assay is Nuclear receptor subfamily 1 group I member 2 (Mus musculus) (UniProt O54915). Nature of the assay: ATG_mPXR_XSP2: Attagene TRANS-FACTORIAL Multi-Species (XSP1) HepG2 Assay for mouse Pregnane X Receptor (PXR) (AID 2283831). In a few lines: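 Reporter transcripts were quantified by RT-PCR, FAM primer extension, HpaI digestion and capillary electrophoresis after 24 h of chemical exposure in transiently transfected HepG2 cells carrying chimeric receptor-GAL4 constructs; DMSO served as baseline.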
Nuclear receptor subfamily 1 group I member 2 (Mus musculus), sequence (O54915 whole entry, looked up, the tested form may be a part): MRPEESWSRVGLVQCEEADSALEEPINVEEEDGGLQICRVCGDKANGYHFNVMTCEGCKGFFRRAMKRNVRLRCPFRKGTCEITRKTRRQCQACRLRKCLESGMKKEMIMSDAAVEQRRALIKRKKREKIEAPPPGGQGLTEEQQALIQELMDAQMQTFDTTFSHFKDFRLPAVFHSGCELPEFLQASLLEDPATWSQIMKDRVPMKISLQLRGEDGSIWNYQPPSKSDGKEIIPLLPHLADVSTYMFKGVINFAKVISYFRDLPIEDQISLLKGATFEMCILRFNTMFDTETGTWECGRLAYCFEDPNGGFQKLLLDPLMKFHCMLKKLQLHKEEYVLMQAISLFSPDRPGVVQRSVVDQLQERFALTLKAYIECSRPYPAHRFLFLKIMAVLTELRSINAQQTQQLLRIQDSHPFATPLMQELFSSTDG
For the compound `O=c1cc(-c2ccccc2)oc2cc(O)cc(O)c12`, the half-maximal activity concentration (AC50) is 12.3 µM (active) and 25.9 µM (active).

For the compound `O=C(Oc1ccccc1)c1ccc(O)cc1`, the half-maximal activity concentration (AC50) is 33.2 µM (active).

`CCCCCCCCCCCCN`: the call was inactive.

For another assay, the target named is zebrafish Thyroid Hormone Receptor alpha (TRa), thraa (gene 30670) (UniProt Q98867). The experiment in a line: ATG_zfTRa_XSP2: Attagene TRANS-FACTORIAL Multi-Species (XSP1) HepG2 Assay for zebrafish Thyroid Hormone Receptor alpha (TRa) (AID 2283832).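 Further: actives raise zebrafish TRa-Gal4 reporter transcript above DMSO baseline.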 In a few lines: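 HepG2 cells transiently transfected with multiplexed GAL4-UAS reporter units expressing chimeric NR-Gal4 proteins; 24 h after dosing, reporter mRNA measured by RT-PCR, FAM labelling, HpaI digestion and capillary electrophoresis; gain of signal versus DMSO baseline.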
zebrafish Thyroid Hormone Receptor alpha (TRa), thraa (gene 30670), sequence (Q98867 whole entry, looked up, the tested form may be a part): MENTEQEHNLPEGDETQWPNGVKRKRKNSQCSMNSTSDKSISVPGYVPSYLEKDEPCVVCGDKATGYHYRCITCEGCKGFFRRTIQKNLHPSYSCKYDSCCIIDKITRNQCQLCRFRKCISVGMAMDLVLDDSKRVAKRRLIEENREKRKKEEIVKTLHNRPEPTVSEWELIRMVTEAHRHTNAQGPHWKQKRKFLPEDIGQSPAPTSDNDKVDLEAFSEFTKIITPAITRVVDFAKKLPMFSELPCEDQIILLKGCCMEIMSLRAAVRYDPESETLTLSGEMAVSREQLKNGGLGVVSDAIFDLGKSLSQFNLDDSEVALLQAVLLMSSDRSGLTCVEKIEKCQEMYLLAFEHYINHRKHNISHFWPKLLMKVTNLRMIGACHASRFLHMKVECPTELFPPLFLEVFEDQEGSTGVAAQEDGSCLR
For the compound `O=c1cc(-c2ccccc2)oc2cc(O)cc(O)c12`, the call was inactive.

`CN(C)C(=N)N=C(N)N`: the call was inactive.

For the compound `O=C(Oc1ccccc1)c1ccc(O)cc1`, the compound was called inactive.

For the next assay, the system named is zebrafish Peroxisome Proliferator-activated Receptor gamma (PPARg), gene 557037. The experiment in a line: ATG_zfPPARg_XSP2: Attagene TRANS-FACTORIAL Multi-Species (XSP2) HepG2 Assay for zebrafish Peroxisome Proliferator-activated Receptor gamma (PPARg) (AID 2283833).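 Further: actives increase reporter signal over DMSO so AC50 reflects activation.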 In a few lines: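 Multi-species TRANS format in HepG2, 24 h dosing; medium also contained 3 nM 6-alpha-fluorotestosterone and 1.5 nM norgestrel to stimulate androgen receptor. Zebrafish PPARg-GAL4 induced reporter mRNA was measured by RT-PCR/capillary electrophoresis.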
Consider `O=c1cc(-c2ccccc2)oc2cc(O)cc(O)c12`, for which the outcome was inactive.

For the compound `CN(C)C(=N)N=C(N)N`, the compound was called inactive.

Consider `O=C(Oc1ccccc1)c1ccc(O)cc1`, for which the call was inactive.

For the compound `CN(CCOc1ccc(CC2SC(=O)NC2=O)cc1)c1ccccn1` (stereo not drawn), the call was inactive.

With `CCCCCCCCCCCCN`, the compound was called inactive.

Another assay relates to turtle Thyroid Hormone Receptor, alpha (TRa), gene 101949057. The experiment in a line: ATG_trTRa_XSP2: Attagene TRANS-FACTORIAL Multi-Species (XSP1) HepG2 Assay for turtle Thyroid Hormone Receptor, alpha (TRa) (AID 2283834).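 Further: hits raise reporter mRNA over the DMSO baseline so AC50 marks activators.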 In a few lines: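 Transfection of HepG2 with multiple reporter transcription units, then chemical dosing for 24 h. Total RNA was reverse-transcribed, reporter sequences PCR-amplified and FAM-labelled, then sized by capillary electrophoresis. DMSO served as baseline.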
Take `O=c1cc(-c2ccccc2)oc2cc(O)cc(O)c12`: the compound was classed as inactive.

Take `CN(C)C(=N)N=C(N)N`: the result was inactive.

In the case of `O=C(Oc1ccccc1)c1ccc(O)cc1`, the outcome was inactive.

As to `CCCCCCCCCCCCN`, the compound was classed as inactive.

Another assay concerns the target zebrafish Thyroid Hormone Receptor beta (TRb), thrb (gene 30607) (UniProt Q9PVE4). The experiment in a line: ATG_zfTRb_XSP2: Attagene TRANS-FACTORIAL Multi-Species (XSP1) HepG2 Assay for zebrafish Thyroid Hormone Receptor beta (TRb) (AID 2283836).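 On AC50: potency for induction of reporter signal above DMSO so agonist direction.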 In a few lines: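 HepG2 cells transiently transfected with multiplexed GAL4-UAS reporter units expressing chimeric NR-Gal4 proteins; read 24 h after dosing. Reporter mRNA quantified by RT-PCR, 6-FAM labelling, HpaI digest and capillary electrophoresis; gain of signal fitted relative to DMSO.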
For `O=c1cc(-c2ccccc2)oc2cc(O)cc(O)c12`, the AC50 was 100 µM (active) and the compound was called inactive.

Take `CN(C)C(=N)N=C(N)N`: the outcome was inactive.

For the compound `O=C(Oc1ccccc1)c1ccc(O)cc1`, the result was inactive.

Take `CN(CCOc1ccc(CC2SC(=O)NC2=O)cc1)c1ccccn1` (stereo not drawn): the compound was called inactive.

Regarding `CCCCCCCCCCCCN`, the call was inactive.

The next assay has as its target frog Thyroid hormone Receptor alpha (TRa), thra-a (gene 397942) (UniProt P15204). The experiment in a line: ATG_frTRa_XSP2: Attagene TRANS-FACTORIAL Multi-Species (XSP2) HepG2 Assay for frog Thyroid hormone Receptor alpha (TRa) (AID 2283839).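 On AC50: AC50 reflects induction of frog TRa-driven reporter mRNA above DMSO baseline.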 In a few lines:
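Transfect HepG2 with multiple reporter units (GAL4-UAS), dose chemical, incubate 24 h. Isolate RNA, reverse-transcribe, PCR-amplify reporter, label with 6-FAM by primer extension, digest with HpaI, run capillary electrophoresis; induction scored against DMSO.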
On to `O=c1cc(-c2ccccc2)oc2cc(O)cc(O)c12`, for which the half-maximal activity concentration (AC50) is 26.2 µM (active) and 1.8 µM (active).

Consider `CN(C)C(=N)N=C(N)N`, for which the compound was classed as inactive.

`O=C(Oc1ccccc1)c1ccc(O)cc1`: the AC50 was 166 µM (active) and the compound was classed as inactive.

In the case of `CN(CCOc1ccc(CC2SC(=O)NC2=O)cc1)c1ccccn1` (stereo not drawn), the result was inactive.

For the compound `CCCCCCCCCCCCN`, the outcome was inactive.

The target of a further assay is human Thyroid hormone Receptor beta (TRb), THRB (gene 7068) (UniProt P10828). The experiment in a line: ATG_hTRb_XSP2: Attagene TRANS-FACTORIAL Multi-Species (XSP2) HepG2 Assay for human Thyroid hormone Receptor beta (TRb) (AID 2283840).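 Further: actives raise reporter mRNA so potency reflects agonist-like gain of signal.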 In a few lines: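 Transient transfection of human HepG2 with multi-species NR-Gal4/GAL4-UAS reporter constructs; 24 h compound treatment; RNA isolation, reverse transcription, PCR and HpaI digest; capillary electrophoresis of labeled fragments; activity fitted upward versus DMSO.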
human Thyroid hormone Receptor beta (TRb), THRB (gene 7068), sequence (P10828 whole entry, looked up, the tested form may be a part): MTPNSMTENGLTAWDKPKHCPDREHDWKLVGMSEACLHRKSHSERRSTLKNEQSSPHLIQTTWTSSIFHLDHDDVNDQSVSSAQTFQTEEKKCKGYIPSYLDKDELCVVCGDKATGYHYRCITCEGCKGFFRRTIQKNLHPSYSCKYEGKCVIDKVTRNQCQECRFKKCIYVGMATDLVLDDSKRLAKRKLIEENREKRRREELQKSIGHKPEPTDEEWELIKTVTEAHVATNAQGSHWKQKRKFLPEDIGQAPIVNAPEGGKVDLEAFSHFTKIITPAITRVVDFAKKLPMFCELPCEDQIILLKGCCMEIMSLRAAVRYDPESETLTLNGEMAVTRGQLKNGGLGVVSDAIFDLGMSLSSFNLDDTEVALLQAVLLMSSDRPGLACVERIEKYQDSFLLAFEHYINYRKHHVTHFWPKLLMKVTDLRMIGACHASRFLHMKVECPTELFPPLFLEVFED
Regarding `O=c1cc(-c2ccccc2)oc2cc(O)cc(O)c12`, the AC50 is 100 µM (active) and the compound was classed as inactive.

Turning to `CN(C)C(=N)N=C(N)N`, the compound was called inactive.

Take `O=C(Oc1ccccc1)c1ccc(O)cc1`: the compound was classed as inactive.

The next assay concerns Sodium/Iodide Symporter (NIS), SLC5A5 (gene 6528). The experiment in a line: CPHEA_Stoker_NIS_Inhibition_RAIU: CPHEA's Radioactive Iodide Uptake (RAIU) Assay for Sodium/Iodide Symporter (NIS) Inhibition, Stoker and Laws Labs (AID 2283841). In a few lines: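 Iodide uptake through human NIS is measured in an engineered HEK293T line. Cells take up 125I (329pM final) for 2 hours at room temperature alongside chemicals at 0.001–100uM. Retained radioactivity is counted, and the signal is expressed against DMSO controls.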
As for `CC(C)C[C@H]1C(=O)N2CCC[C@H]2[C@]2(O)O[C@](NC(=O)[C@@H]3C=C4c5cccc6[nH]c(Br)c(c56)C[C@H]4N(C)C3)(C(C)C)C(=O)N12`, the result was inactive.

For `CCN(CC)CCOC(=O)c1ccc(N)cc1`, the outcome was inactive.

`O=c1cc(-c2ccccc2)oc2cc(O)cc(O)c12`: the result was inactive.

On to `CSc1nc(NC2CC2)nc(NC(C)(C)C)n1`, for which the AC50 was 10 µM (active).

As to `CCCCCCCCCCCCCOS(=O)(=O)O`, the result was inactive.

`CCN(CC)c1ccc2c(-c3ccccc3C(=O)O)c3ccc(=[N+](CC)CC)cc-3oc2c1`: the outcome was inactive.

Consider `CCCCCCCCC`, for which the result was inactive.

In the case of `BrC1CCC(Br)C(Br)CCC(Br)C(Br)CCC1Br` (stereo not drawn), the result was inactive.

As to `c1ccc(CCCc2ccccn2)cc1`, the outcome was inactive.

Regarding `Cc1ccc(O)c(C(C)(C)C)c1`, the result was inactive.

Regarding `O=C1c2ccccc2C(=O)N1SC1CCCCC1`, the outcome was inactive.

As to `CCCCCCCCCCCCCCCCCC(=O)OCC(CC)CCCC` (stereo not drawn), the result was inactive.

On to `CC(C)=CCCC(C)=CCCC(C)=CCO`, for which the outcome was inactive.

Consider `COc1cc(C(C)(C)C)c(O)c(C(C)(C)C)c1`, for which the result was inactive.

For `c1ccc2[nH]ccc2c1`, the outcome was inactive.

`Cc1ccc(S)cc1`: the outcome was inactive.

Test system in the next assay: not listed separately
Nature of the assay: CPHEA_Stoker_NIS_Cytotoxicity: Cytotoxicity Assessment for CPHEA's Radioactive Iodide Uptake (RAIU) Assay for Sodium/Iodide Symporter (NIS) Inhibition, Stoker and Laws Labs (AID 2283897).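 On AC50: active means loss of ATP signal versus DMSO meaning cytotoxicity.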 In a few lines: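 ATP luminescence (Cell Titer Glo) measured viability, with loss of signal normalized to DMSO controls. Cells: hNIS-HEK293T-EPA, seeded 40 hours prior. Dosing: 0.001–100uM, 2 hours, room temperature, uptake buffer pH 7.4.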
With `CC(C)C[C@H]1C(=O)N2CCC[C@H]2[C@]2(O)O[C@](NC(=O)[C@@H]3C=C4c5cccc6[nH]c(Br)c(c56)C[C@H]4N(C)C3)(C(C)C)C(=O)N12`, the outcome was inactive.

For `CCN(CC)CCOC(=O)c1ccc(N)cc1`, the result was inactive.

For `O=c1cc(-c2ccccc2)oc2cc(O)cc(O)c12`, the result was inactive.

As to `CSc1nc(NC2CC2)nc(NC(C)(C)C)n1`, the outcome was inactive.

With `CCCCCCCCCCCCCOS(=O)(=O)O`, the outcome was inactive.

With `CCN(CC)c1ccc2c(-c3ccccc3C(=O)O)c3ccc(=[N+](CC)CC)cc-3oc2c1`, the AC50 was 13.3 µM (active).

As for `CCCCCCCCC`, the result was inactive.

On to `BrC1CCC(Br)C(Br)CCC(Br)C(Br)CCC1Br` (stereo not drawn), for which the outcome was inactive.

With `c1ccc(CCCc2ccccn2)cc1`, the outcome was inactive.

As to `Cc1ccc(O)c(C(C)(C)C)c1`, the result was inactive.

In the case of `O=C1c2ccccc2C(=O)N1SC1CCCCC1`, the AC50 was 79.4 µM (active).

`CCCCCCCCCCCCCCCCCC(=O)OCC(CC)CCCC` (stereo not drawn): the result was inactive.

On to `CC(C)=CCCC(C)=CCCC(C)=CCO`, for which the outcome was inactive.

As to `COc1cc(C(C)(C)C)c(O)c(C(C)(C)C)c1`, the outcome was inactive.

For the compound `O=C(Oc1ccccc1)c1ccc(O)cc1`, the result was inactive.

On to `CC(C)=CCC[C@](C)(O)[C@@H]1CC=C(C)CC1`, for which the outcome was inactive.

As to `Cc1ccc(S)cc1`, the result was inactive.

The values are drawn from PubChem BioAssay (EPA / NIEHS).
